Test results as given in paper PMC4336329 (PLoS ONE, 2015).
About 14,000 (4.5%) of roughly 310,000 compounds showed an effect of 50% or more. Effects have a minus sign here. The entries come from a sample that favours strong results as a whole.

Biological target: human ether-à-go-go-related gene (hERG) potassium channel (human, UniProt Q12809)
Assay: primary screen, population patch clamp on CHO cells stably expressing hERG; higher = less effect of the substance
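Note: peak tail current of the secondary pulse compared with the same well before compound.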

human ether-à-go-go-related gene (hERG) potassium channel, sequence (Q12809 whole entry, looked up): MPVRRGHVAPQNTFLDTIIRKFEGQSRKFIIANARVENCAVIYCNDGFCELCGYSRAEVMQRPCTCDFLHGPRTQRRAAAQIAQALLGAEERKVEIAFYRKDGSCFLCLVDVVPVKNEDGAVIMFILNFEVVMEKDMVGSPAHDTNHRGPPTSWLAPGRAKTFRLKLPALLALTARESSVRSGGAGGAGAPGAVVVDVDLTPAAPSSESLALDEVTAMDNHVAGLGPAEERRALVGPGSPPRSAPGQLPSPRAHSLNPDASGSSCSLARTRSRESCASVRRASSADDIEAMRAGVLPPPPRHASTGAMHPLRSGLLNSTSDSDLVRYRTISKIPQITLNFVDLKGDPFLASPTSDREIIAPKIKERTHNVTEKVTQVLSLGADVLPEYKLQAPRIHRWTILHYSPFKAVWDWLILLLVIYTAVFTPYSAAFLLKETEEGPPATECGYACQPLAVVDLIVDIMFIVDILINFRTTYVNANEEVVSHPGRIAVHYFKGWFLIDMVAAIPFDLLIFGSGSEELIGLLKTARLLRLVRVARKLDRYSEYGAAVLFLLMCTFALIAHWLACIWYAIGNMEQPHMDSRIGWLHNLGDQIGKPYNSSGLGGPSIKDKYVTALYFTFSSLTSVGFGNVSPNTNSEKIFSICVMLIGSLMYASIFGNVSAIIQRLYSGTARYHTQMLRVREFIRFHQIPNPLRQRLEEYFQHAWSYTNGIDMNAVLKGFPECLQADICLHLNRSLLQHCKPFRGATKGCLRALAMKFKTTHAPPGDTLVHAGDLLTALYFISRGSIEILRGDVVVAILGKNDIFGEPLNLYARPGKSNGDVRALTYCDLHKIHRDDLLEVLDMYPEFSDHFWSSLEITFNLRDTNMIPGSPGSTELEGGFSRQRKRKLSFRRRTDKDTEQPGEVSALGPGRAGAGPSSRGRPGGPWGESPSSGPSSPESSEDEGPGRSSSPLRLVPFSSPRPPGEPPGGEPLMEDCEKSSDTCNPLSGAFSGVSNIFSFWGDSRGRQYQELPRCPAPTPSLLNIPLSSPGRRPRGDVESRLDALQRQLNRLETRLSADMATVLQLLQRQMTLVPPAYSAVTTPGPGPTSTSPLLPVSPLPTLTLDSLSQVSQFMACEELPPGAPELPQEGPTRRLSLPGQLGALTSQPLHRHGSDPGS

SMILES	hERG current change (%, negative = inhibition) at 10uM
COc1ccc(NC(=O)CN2CCN(S(=O)(=O)N(C)C)CC2)cc1	-4.55%
Cc1ccc(C)c(N2CCN(CC(=O)Nc3ccc4[nH]c(=O)[nH]c4c3)CC2)c1	-3.56%
CCOC(=O)c1c(CN2CCC(C)CC2)oc2ccc(OC)cc12	-51.2%
CCN1CCN(c2ccc(S(=O)(=O)N3CCOCC3)cc2NC(=O)C(C)Oc2ccc(Cl)cc2)CC1 (centres unmarked)	-70.9%
COc1ccc(N2CCN(CCCNC(=O)C(=O)c3c(C)[nH]c4ccccc34)CC2)cc1	-53.3%
N#Cc1cc2c(nc1SCc1cccc(Cl)c1)CCCCC2	8.72%
O=C(CCc1nnc(C2CCCCC2)o1)N1CCN(C2CCCCC2)CC1	10.4%
c1ccc(-c2oc3ncnc(NCCCN4CCOCC4)c3c2-c2ccccc2)cc1	-87.1%
CC1CCN(CCCNC(=O)CCc2nnc3n(CCc4ccccc4)c(=O)c4ccccc4n23)CC1	-76.8%
O=C(O)CCCCCN1C(=O)/C(=C\c2ccc(-c3ccc(Cl)cc3)o2)SC1=S	18%
CCOC(=O)c1sc(=S)n(-c2ccc(OC)cc2)c1N	15.2%
Cc1c[n+]([O-])n(-c2ccc(C(=O)O)cc2)n1	0.473%
CCCCCCCOC(=O)c1nc(Cl)c(Cl)c(N)c1Cl	-4.56%
COc1cc(CNC2CCCC2)cc(Cl)c1OCc1ccccc1F.Cl	-1.44%
CCOc1ccc(CN2CCN(CCCn3cccn3)CC2CCO)cc1 (centres unmarked)	-80.1%
CCOC(=O)c1sc2nc(CSc3ccccc3)nc(N3CCCN(C)CC3)c2c1C.O=C(O)C(=O)O	-70%
CC1(C)Cc2c(c(N3CCOCC3)nc3sc(-c4ccc(C(=O)O)o4)c(N)c23)CO1	-15.2%
O=C(N/N=C/c1c(F)c(F)c(F)c(F)c1F)c1cc(-c2ccccc2)nc2ccccc12	6.92%
COc1ccc(CNS(=O)(=O)c2ccc(-n3cnnn3)c(C)c2)cc1	-15.3%
Cc1ccc(C(=O)OCC(=O)N2CCCC2)cc1	-2.99%
COc1cc(C2Nc3ccccc3C(=O)N2c2ccccc2)c(Br)cc1OCC(=O)O (centres unmarked)	0.108%
O=C(CN1CCCCC1)NN(Cc1ccccc1)c1ccccc1.O=C(O)C(=O)O	-73.3%
COC(=O)c1ccc(COC(=O)C2CCN(S(=O)(=O)c3c(Cl)cccc3Cl)CC2)o1	-7.62%
CCOc1ccccc1N(C)S(=O)(=O)c1ccc2c(c1)CC(C)N2C(=O)C1CC1 (centres unmarked)	9.49%
COc1cccc(C(=O)CSc2nc3ccccc3n2CC(=O)N(C(C)C)C(C)C)c1	-5.36%

SMILES	hERG current change (%, negative = inhibition) at 10uM
C/C(=N\NC(=O)CN(c1ccc(Oc2ccccc2)cc1)S(C)(=O)=O)C(C)(C)C	7.07%
Cc1nnc(SCC(=O)NC2CCCCCC2)n1C	23.4%
Cc1ccc(/C=N/NC(=O)c2cc(C)oc2C)cc1	4.58%
C[C@@H](NC(=O)c1nc[nH]c1C(=O)NC1CCN(C(=O)OC(C)(C)C)CC1)c1ccccc1	-14.4%
COCCn1c(C)cc(C(=O)COc2ccc(N(C)S(=O)(=O)c3ccc(C)cc3)cc2)c1C	-19.9%
O=C(N/N=C/c1ccc(Br)cc1)c1cc[n+](Cc2ccccc2)cc1.[Cl-]	-10.7%
CC(C)N(CCCNC(=O)Cn1ncc2c([nH]c3ccccc32)c1=O)Cc1ccccc1	-48.1%
O=C(NCc1cccnc1)c1cccc(-c2cc3ccccc3oc2=O)c1	-63.9%
COc1ccc(S(=O)(=O)N2CCN(C3CCN(Cc4ccccc4)CC3)CC2)cc1	-59.4%
CC1CCC(C(C)C)C(OC(=O)C[n+]2cccc(C(N)=O)c2)C1.[Cl-] (centres unmarked)	7.66%
Nc1c(C(=O)NCc2ccc(F)cc2)c2nc3ccccc3nc2n1CCCN1CCOCC1	0.0395%
Cc1cc(OCCN2CCCCCC2)ccc1[N+](=O)[O-].O=C(O)C(=O)O	-46.2%
O=C(Cc1ccccc1[N+](=O)[O-])NCc1ccncc1	6.57%
CC(=O)Nc1cccc(C(=O)Nc2ccc(S(=O)(=O)N3CCCCC3)cc2)c1	-10.3%
O=C(NCC(O)COc1ccc([N+](=O)[O-])cc1)c1ccccc1 (centres unmarked)	-40.4%
Cc1ccc(S(=O)(=O)N(CC(O)CN2CCOCC2)c2cccc([N+](=O)[O-])c2)cc1 (centres unmarked)	-34.5%
Cc1occc1-c1nnc(SCC(=O)Nc2ccccc2)n1C	9.72%
Cc1ccc(N2CC(C(=O)OCc3nc(N)nc(Nc4ccccc4C)n3)CC2=O)cc1 (centres unmarked)	-32.8%
COCCNC(=O)CCC1CCN(C/C=C/c2ccccc2OC)CC1	-3.87%
CN(C)C(=O)N1CCC(C(=O)N2CCCC(C(=O)c3cccc4ccccc34)C2)CC1 (centres unmarked)	-33.8%
COc1ccc(C(=O)C2CCCN(Cc3cnc(C)s3)C2)cc1OC (centres unmarked)	-5.12%
CC1(C)CC(=O)CC2(C1)NCC(c1ccccc1)c1c2[nH]c2ccccc12.Cl (centres unmarked)	-85.8%
Cc1cccc(C(CC(=O)N2CCCCC2)c2ccccc2)c1O (centres unmarked)	-34.2%
CN(Cc1c(C(=O)N/N=C/c2ccccc2)nnn1-c1nonc1N)C1CCCCC1	8.4%
Clc1ccc(OCCCCCN2CCCC2)c(Br)c1	-62.3%
